Each structure is given as a SMILES string. Activity calls are given as the source filed them.

For test [1], the system named is PRMT1 (protein arginine N-methyltransferase 1). Description: small molecules binding arginine methyltransferase PRMT1 – biochemical, small-molecule microarray, 635 nm fluorescence, primary screen (AID 1088).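 Note: binding of Prmt1 protein to compounds spotted on small-molecule microarray slides.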 The settings on record: higher = more signal.
Test [2] is described as follows: growth effects on S. cerevisiae YJM789 – YJM789 clinical isolate, OD600, 24 h, basal, primary screen (AID 1089).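 Note: growth of clinical yeast isolate S. cerevisiae YJM 789 seeded 1000 cells per well; test concentration not given here.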 As to conditions: higher = more signal, called active from +8 up or from −8 down.
A short description of test [3]: S. pombe growth modifiers, basal conditions – strain 972, OD600, 24 h, no modulator, primary screen (AID 1090).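 Note: basal condition with compound alone and no growth modifier present; test concentration not given here.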 The settings on record: S. pombe 972 growth, higher = more signal, called active from +8 up or from −8 down.
Test [4] in a line: budding yeast growth modifiers under rapamycin – strain BY4716, OD600, 96 h, primary screen (AID 1091). Note: test concentration not given here. As to conditions: S. cerevisiae BY4716 + rapamycin, higher = more signal, called active from +8 up or from −8 down.
For test [5], the target named is Torsin-1A-interacting protein 2 (Homo sapiens) (UniProt Q8NFQ8). Nature of the test: small molecules binding lysate-expressed LULL1 – cell lysate, human LULL1 lysate, 635/667 nm fluorescence, primary screen (AID 1092).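 Note: probe is lysate of COS7 cells overexpressing human LULL1; score merges per-feature 667 nm fluorescence with signal-to-noise.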 As to conditions: small-molecule microarray, hLULL1 lysate binding, 635 nm fluorescence; higher = more signal.
Torsin-1A-interacting protein 2 (Homo sapiens), sequence (Q8NFQ8 whole entry, looked up): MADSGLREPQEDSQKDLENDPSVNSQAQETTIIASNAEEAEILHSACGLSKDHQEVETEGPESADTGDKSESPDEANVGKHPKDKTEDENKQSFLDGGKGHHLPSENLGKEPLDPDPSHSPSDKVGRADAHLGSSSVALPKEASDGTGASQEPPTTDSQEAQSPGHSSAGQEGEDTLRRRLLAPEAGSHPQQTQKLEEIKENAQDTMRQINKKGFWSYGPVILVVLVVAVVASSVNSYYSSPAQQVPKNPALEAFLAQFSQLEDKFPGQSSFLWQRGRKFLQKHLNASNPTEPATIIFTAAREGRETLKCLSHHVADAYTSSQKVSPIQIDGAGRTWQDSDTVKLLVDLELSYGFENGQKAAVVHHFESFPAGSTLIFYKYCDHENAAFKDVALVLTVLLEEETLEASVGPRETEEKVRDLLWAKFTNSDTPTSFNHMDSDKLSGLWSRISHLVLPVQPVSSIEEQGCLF
Test [6] in a line: optical density change of DRC41 E. coli – strain DRC41, OD650, 24 h, E. coli filamentation project, primary screen (AID 1093).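 Note: MC1000 strain lacking acrAB efflux and sulA so SOS filamentation is blocked; test concentration not given here.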 As to conditions: E. coli DRC41 growth, higher = more signal, called active from +8 up or from −8 down.
Test [7] in a line: probe aLefty2 binding to arrayed compounds – biochemical, biotinylated probe, 635/667 nm fluorescence, primary screen (AID 1094).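 Note: score merges spot fluorescence near 667 nm with spot signal-to-noise ratio.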 As to conditions: small-molecule microarray, higher = more signal.
For test [8], the system named is Noggin (protein binding on small-molecule microarray). Nature of the test: small molecules binding Noggin protein – biochemical, 635/667 nm fluorescence, primary screen (AID 1095).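 Note: score merges 667 nm feature fluorescence with signal to noise over triplicate slides.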 As to conditions: 635 nm fluorescence, higher = more signal.
Test [9] concerns the target Neurogenic locus notch homolog protein 3 (Homo sapiens) (UniProt Q9UM47). Nature of the test: small molecules binding NOTCH3 protein – biochemical, 635/667 nm fluorescence, primary screen (AID 1096). The settings on record: small-molecule microarray, 635 nm fluorescence, higher = more signal.
Test [10] can be described thus: probe aEGFR binding to arrayed compounds – biochemical, biotinylated probe, 635/667 nm fluorescence, primary screen (AID 1097).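 Note: probe is a biotinylated anti-EGFR antibody binding compounds printed on slides; score combines fluorescence near 667 nm and signal to noise of each spot.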 The settings on record: small-molecule microarray, higher = more signal.

Neurogenic locus notch homolog protein 3 (Homo sapiens), sequence (Q9UM47 whole entry, looked up): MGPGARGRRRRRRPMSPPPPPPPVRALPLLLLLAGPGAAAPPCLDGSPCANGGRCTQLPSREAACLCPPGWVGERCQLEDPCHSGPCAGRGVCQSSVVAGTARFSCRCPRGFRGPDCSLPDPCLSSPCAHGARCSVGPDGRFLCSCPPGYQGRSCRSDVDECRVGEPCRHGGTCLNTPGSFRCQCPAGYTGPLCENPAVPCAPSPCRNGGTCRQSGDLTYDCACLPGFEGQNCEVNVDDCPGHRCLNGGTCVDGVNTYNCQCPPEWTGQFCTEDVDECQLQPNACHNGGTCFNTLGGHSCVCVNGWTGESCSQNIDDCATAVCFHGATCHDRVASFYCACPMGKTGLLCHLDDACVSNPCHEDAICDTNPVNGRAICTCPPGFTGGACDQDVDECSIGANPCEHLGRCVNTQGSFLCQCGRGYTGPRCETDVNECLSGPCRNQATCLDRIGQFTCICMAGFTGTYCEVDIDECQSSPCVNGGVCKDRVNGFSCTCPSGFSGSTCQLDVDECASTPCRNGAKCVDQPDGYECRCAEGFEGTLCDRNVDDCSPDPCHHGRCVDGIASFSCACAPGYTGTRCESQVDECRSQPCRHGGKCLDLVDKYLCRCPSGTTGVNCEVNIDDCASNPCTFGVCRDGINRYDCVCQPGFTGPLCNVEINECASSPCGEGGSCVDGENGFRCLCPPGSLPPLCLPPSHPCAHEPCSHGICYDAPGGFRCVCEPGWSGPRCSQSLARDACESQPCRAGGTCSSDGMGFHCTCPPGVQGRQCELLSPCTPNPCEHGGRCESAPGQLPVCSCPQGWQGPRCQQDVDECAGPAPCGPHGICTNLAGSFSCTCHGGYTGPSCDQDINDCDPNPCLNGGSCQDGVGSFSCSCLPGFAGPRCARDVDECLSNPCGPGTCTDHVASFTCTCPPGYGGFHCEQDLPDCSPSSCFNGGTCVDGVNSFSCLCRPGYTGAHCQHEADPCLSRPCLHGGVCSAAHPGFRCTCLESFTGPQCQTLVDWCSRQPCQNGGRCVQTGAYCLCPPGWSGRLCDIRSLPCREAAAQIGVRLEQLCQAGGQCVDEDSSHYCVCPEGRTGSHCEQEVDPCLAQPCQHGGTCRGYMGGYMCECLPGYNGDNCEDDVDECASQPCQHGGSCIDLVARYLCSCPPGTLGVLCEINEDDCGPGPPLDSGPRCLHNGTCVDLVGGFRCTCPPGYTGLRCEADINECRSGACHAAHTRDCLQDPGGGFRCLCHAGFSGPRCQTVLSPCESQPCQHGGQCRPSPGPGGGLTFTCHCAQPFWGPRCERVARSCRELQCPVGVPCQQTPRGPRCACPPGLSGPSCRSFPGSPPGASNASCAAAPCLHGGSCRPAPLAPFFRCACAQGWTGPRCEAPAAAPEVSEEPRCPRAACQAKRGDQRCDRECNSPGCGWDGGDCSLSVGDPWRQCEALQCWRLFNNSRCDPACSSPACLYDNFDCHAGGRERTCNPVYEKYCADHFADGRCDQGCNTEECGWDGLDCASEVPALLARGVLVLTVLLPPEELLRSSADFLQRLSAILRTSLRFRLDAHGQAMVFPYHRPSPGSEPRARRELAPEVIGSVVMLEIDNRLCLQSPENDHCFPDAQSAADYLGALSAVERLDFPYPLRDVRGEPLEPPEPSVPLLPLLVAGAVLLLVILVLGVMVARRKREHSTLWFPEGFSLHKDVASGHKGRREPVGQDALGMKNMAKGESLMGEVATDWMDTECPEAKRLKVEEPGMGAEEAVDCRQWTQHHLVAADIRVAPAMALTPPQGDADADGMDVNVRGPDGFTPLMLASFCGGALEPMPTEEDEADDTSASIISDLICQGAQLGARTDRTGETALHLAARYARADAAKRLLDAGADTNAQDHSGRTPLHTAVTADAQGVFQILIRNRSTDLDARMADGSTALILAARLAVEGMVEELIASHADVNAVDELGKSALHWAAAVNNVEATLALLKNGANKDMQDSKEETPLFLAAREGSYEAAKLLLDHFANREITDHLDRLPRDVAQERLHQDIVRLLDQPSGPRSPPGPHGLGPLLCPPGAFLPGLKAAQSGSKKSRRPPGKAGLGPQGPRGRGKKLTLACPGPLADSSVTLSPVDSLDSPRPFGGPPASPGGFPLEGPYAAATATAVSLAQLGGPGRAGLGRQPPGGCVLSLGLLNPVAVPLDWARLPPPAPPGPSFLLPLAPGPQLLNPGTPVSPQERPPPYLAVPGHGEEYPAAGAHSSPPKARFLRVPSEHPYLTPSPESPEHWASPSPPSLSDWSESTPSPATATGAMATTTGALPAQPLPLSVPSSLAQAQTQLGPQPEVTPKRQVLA

With `C[N+](C)(C)CCCCNC(=O)[C@H]1C[C@H]2C(=O)NCC(=O)N2[C@H]1c1ccc(O)cc1`, the composite z-score in [1] was 1.46; in test [5], 1.84; in test [7] it was 0.0823; in test [8] it was 2.01; in test [9], 1.04; in [10], 0.154. Also, the z-score was -0.826 (inactive) in test [2], 0.0918 (inactive) in test [3], -1.71 (inactive) in test [4] and 0.509 (inactive) in [6].
On to `C=C(/C(=C/C[C@@H](OC(=O)c1ccncc1)c1cccc(OCCO)c1)c1cc(C(=O)OC)ccc1OC)C(C)C`, for which the composite z-score in [1] is 1.33; in [5], 1.54; in [7], 0.0233; in test [8], 0.548; in [9], 0.93; in test [10], -0.0476. In addition, the z-score in test [2] was -0.117 (inactive); in [3], -1.22 (inactive); in test [4] it was -0.35 (inactive); in test [6] it was 1.03 (inactive).
Consider `COc1ccc([Si](C)(C)[C@@H]2[C@@H](CC(=O)N(CCO)Cc3ccccc3)O[C@]3(C(=O)N(C)c4c(Br)cc(C)cc43)[C@H]2C)cc1`, for which the composite z-score is 1.37 in [1]; 0.214 in test [5]; -0.149 in [7]; 1.56 in test [8]; 0.92 in [9]; -0.0978 in test [10]. For the same molecule, the z-score in test [2] was -0.8 (inactive); in [3], 0.0424 (inactive); in test [4] it was 0.991 (inactive); in [6], -1.37 (inactive).
On to `COC(=O)[C@@]1(Cc2ccc(F)cc2)[C@H]2c3cc(C(=O)N(C)C)n(CCSCCO)c3C[C@H]2CN1C(=O)c1ccccc1`, for which the composite z-score in test [1] was 0.0793; in test [5], 2.72; in [7], 0.0126; in test [8], -0.443; in [9], 0.229; in [10], -0.162. The z-score in test [2] was 0.125 (inactive); in [3], 0.642 (inactive); in [4], -0.0109 (inactive); in test [6] it was 0.162 (inactive).
On to `CC(C)CCC[C@@H](C)[C@H]1CC[C@@]2(C)C3=C(CC[C@]12C)[C@@]1(C)CC[C@H](OC(=O)C(C)(C)C)C(C)(C)C1CC3` (stereo not given in full), for which the composite z-score was 0.475 in test [1]; 0.0236 in test [5]; -0.212 in test [7]; 0.57 in test [8]; 0.571 in [9]; -0.0549 in test [10]. In addition, the z-score in test [2] is -3.55 (inactive); in test [3] it was -2.59 (inactive); in [4] it was -2.18 (inactive); in [6], 0.768 (inactive).
Regarding `CCOC(=O)C[C@H]1[C@H](OC(=O)c2ccccc2-c2ccccc2)[C@@H](NC(=O)c2ccccc2)c2cc(OCCCO)ccc2N1C(=O)Cc1ccc(OC)cc1`, the composite z-score in [1] was -0.175; in test [5] it was 0.601; in [7], -0.0963; in test [8], -0.0496; in [9] it was -0.196; in [10], -0.108. The z-score in [2] was -0.211 (inactive); in test [3], -0.0183 (inactive); in [4], 0.452 (inactive); in test [6], -0.922 (inactive).
On to `CCCCC(=C=CC[C@H](O)c1cccc(OCCO)c1)C[C@H](O)COCc1ccccc1`, for which the composite z-score in [1] was 0.494; in test [5], 1.04; in test [7], -0.195; in test [8] it was -0.0291; in test [9], -0.323; in test [10] it was -0.154. In addition, the z-score in [2] was -0.646 (inactive); in test [3] it was -0.586 (inactive); in test [4] it was -1.15 (inactive); in test [6], 0.338 (inactive).
On to `COc1ccc(C(=O)Nc2ccc(CN3C(=O)[C@@]4(O[C@@H](CC(=O)N5Cc6ccccc6C[C@H]5CO)[C@H]([Si](C)(C)c5ccc(OC)cc5)[C@H]4C)c4ccccc43)cc2)cc1`, for which the composite z-score in [1] was 1.51; in test [5] it was 1.92; in [7] it was -0.215; in test [8], 1.61; in test [9], 1.13; in test [10] it was -0.0961. The z-score in test [2] is -1.8 (inactive); in [3] it was 0.821 (inactive); in test [4], 1.87 (inactive); in [6] it was 0.265 (inactive).
For the molecule `C[N+](C)(C)CCCC[C@@H]1NC(=O)[C@@H]2C[C@H](C(=O)O)[C@H](c3cccc(OCCO)c3)N2C1=O`, the composite z-score in [1] was 0.583; in test [5], 0.423; in [7] it was -0.175; in [8], 0.601; in test [9], -0.78; in test [10], -0.175. In addition, the z-score in test [2] is 0.852 (inactive); in test [3], -1.13 (inactive); in test [4], 0.167 (inactive); in test [6], 0.817 (inactive).
On to `COc1ccccc1CN1C(=O)c2ccccc2[C@](Cc2ccccc2I)(C(=O)NCCN2CCOCC2)[C@@H]1c1ccc(CO)cc1`, for which the composite z-score is 1.54 in test [1]; 3.27 in [5]; -0.0028 in [7]; 1.12 in [8]; 1.09 in [9]; -0.0502 in test [10]. Besides, the z-score in test [2] was -2.4 (inactive); in test [3], 0.548 (inactive); in test [4] it was -0.168 (inactive); in [6], 0.0429 (inactive).
For the molecule `[N-]=[N+]=NCc1ccccc1[C@H]1OC(c2ccc(OCCCO)cc2)=N[C@@]1(Cc1ccccc1)C(N)=O`, the composite z-score in test [1] came out at 1.56; in test [5], 3.37; in [7] it was 0.408; in test [8], 0.429; in test [9] it was 1.13; in test [10], 0.29. Further, the z-score in test [2] was -0.116 (inactive); in test [3] it was -1.07 (inactive); in test [4] it was -0.443 (inactive); in [6], 0.369 (inactive).
Regarding `COCC(=C=CC[C@@H](O)c1ccccc1OCCO)C[C@@H](O)COCc1ccccc1`, the composite z-score in test [1] was 1.23; in test [5] it was 2.62; in test [7] it was 0.437; in test [8] it was 1.01; in [9] it was -0.0082; in [10], 0.0017. The z-score in test [2] was -0.893 (inactive); in test [3] it was -1.68 (inactive); in test [4] it was -1.26 (inactive); in test [6] it was 1.73 (inactive).
In the case of `CCCCC(=C=CC[C@H](O)c1ccccc1OCCO)C[C@H](O)c1ccccn1`, the composite z-score in test [1] was 1.13; in test [5], 0.0266; in test [7], -0.0699; in test [8] it was 0.939; in test [9] it was 0.0956; in test [10], -0.179. In addition, the z-score in test [2] is 0.27 (inactive); in [3], -0.132 (inactive); in test [4], 0.0422 (inactive); in [6] it was 1.3 (inactive).
On to `NC(=O)NCC#Cc1ccc2c(c1)[C@]1(C(=O)N2)[C@H](c2ccc(O)cc2)N2[C@H](c3ccccc3)[C@H](c3ccccc3)OC(=O)[C@H]2[C@@H]1C(=O)NC[C@H](O)c1ccccc1`, for which the composite z-score was -0.0161 in [1]; -0.383 in test [5]; -0.0435 in [7]; -2.14 in test [8]; -0.91 in test [9]; -0.276 in [10]. The z-score in [2] is -0.195 (inactive); in test [3], 0.207 (inactive); in test [4], -0.0001 (inactive); in [6], 0.821 (inactive).
With `COCCCNC(=O)[C@]1(Cc2ccccc2CN=[N+]=[N-])N=C(c2ccc(OCCCO)cc2)O[C@@H]1c1ccccc1CN=[N+]=[N-]`, the composite z-score in test [1] was found to be 1.51; in test [5], 3.17; in [7], 0.419; in test [8], 0.342; in [9], 0.697; in test [10], 0.332. Besides, the z-score in test [2] is -0.353 (inactive); in [3], 1.34 (inactive); in test [4], 31.6 (active); in [6], 0.378 (inactive).
`C=CCC(OC(C)=O)[C@@H]1[C@@H](N(Cc2cc3ccccc3o2)C(=O)Cc2ccc(OC)cc2)c2cc(OCCCO)ccc2N1C(=O)c1ccc(-c2ccccc2)cc1` (stereo not given in full): the composite z-score is -0.427 in [1]; 0.238 in test [5]; 0.0689 in test [7]; -0.624 in test [8]; -1.09 in [9]; -0.127 in test [10]. In addition, the z-score in [2] was 0.0801 (inactive); in test [3] it was -0.709 (inactive); in [4], 0.714 (inactive); in test [6], 1.53 (inactive).
For the molecule `C=CCOC(=O)[C@@H]1[C@H]2C(=O)O[C@H](c3ccccc3)[C@H](c3ccccc3)N2[C@H](c2ccc(OCCOC(=O)[C@@H]3C[C@@H]4C(=O)N[C@@H](CCCCNC(C)=O)C(=O)N4[C@@H]3c3ccc(O)cc3)cc2)[C@@]12C(=O)Nc1ccc(I)cc12`, the composite z-score in test [1] is 1.54; in test [5], 2.15; in test [7] it was -0.0248; in [8], 1.42; in test [9], 1.13; in test [10], 0.15. Moreover, the z-score in [2] is 0.0797 (inactive); in [3] it was 0.994 (inactive); in test [4] it was 2.96 (inactive); in [6], -0.101 (inactive).
As to `COCCCNC(=O)[C@]1(Cc2ccccc2)N=C(c2ccc(OCCCO)cc2)O[C@@H]1c1ccccc1N=[N+]=[N-]`, the composite z-score was 1.56 in test [1]; 3.16 in test [5]; -0.02 in test [7]; 1.67 in [8]; 1.15 in test [9]; -0.0238 in [10]. Also, the z-score was -0.499 (inactive) in test [2], -0.357 (inactive) in [3], 1.37 (inactive) in [4] and 0.49 (inactive) in test [6].
Regarding `C#CCNS(=O)(=O)N(C)C`, the composite z-score was 0.392 in [1]; 0.43 in [5]; -0.139 in [7]; 0.4 in test [8]; 0.579 in test [9]; -0.054 in test [10]. The z-score in [2] was 1.24 (inactive); in test [3] it was 0.783 (inactive); in test [4], 0.689 (inactive); in test [6], 0.663 (inactive).

Values taken from PubChem BioAssay.
